High-throughput results deposited in PubChem by National Center for Advancing Translational Sciences (NCATS).
Most compounds without a hit are left out; they make up all but 7.2% or so of the library.
HCV inh – HCV inhibition; Potency, µM (highest dose often 41.8 µM), for the others: top-dose activity change, negative = inhibition, actives largely listed as inhibitors; Huh7.5.1 HCVcc-Cre infection, luciferase reporter, 44 h; 340,000 tested, 3.4% active
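1,000 cells/well; 4 h culture; + compound; + HCVcc-Cre (~0.5 moi); 44 h; luciferase substrate, RT 15 min; read 15 sec.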
LASV entry inh – inhibitors of Lassa virus binding or cell entry. Lassa virus pseudotype entry inhibition, cell reporter. Potency, µM (titrated, usually from 37.9 µM), inactives show at the highest dose activity change, negative = inhibition, actives largely listed as inhibitors. 300,000 tested, 1.2% active. AID 540256; calls by dose curve; tested in HEK293 cells; further: nearly all actives have a fitted effect of over 50% in size
FMDV antiviral – antivirals against foot and mouth disease virus. AID 1159524. 410,000 tested, 1.2% active. FMDV antiviral cell-based qHTS. Potency, µM (doses to about 57.9 µM), for inactives: at the highest dose activity change, negative = inhibition, actives largely listed as inhibitors; calls by dose curve; tested in HEK293T cells; further: read-out not given here; nearly all actives have a fitted effect of over 45% in size
RE007 growth inh – less growth of the S. pombe RE007 Vpr strain; Potency, µM (series often up to 92.2 µM), without a hit: at the top dose activity change, negative = less growth, most hits filed as inhibitors; S. pombe RE007 Vpr strain, BacTiter-Glo ATP luminescence, 24 h; 360,000 tested, 0.21% active; AID 651644; active means well fitted falling curve with a large enough effect; inconclusive means small, poorly fitted or top-dose-only effect; inactive means no such curve, though single readings can be large or run the other way; further: nearly all actives have a fitted effect of over 50% in size
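Fission yeast strain RE007, carrying one chromosomally integrated HIV-1 vpr copy, was seeded at OD 0.01 in PMG+AL medium with 23 nL pinned compound. After 24 h at 30 °C and 99% humidity, viability was read by BacTiter-Glo luminescence.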
Sm TGR block – S. mansoni TGR enzyme inhibition; Q962Y6; purified TGR, DTNB reduction, TNB absorbance 405 nm; Potency, µM (series often up to 114 µM), for inactives: at the top dose activity change, negative = inhibition, actives largely listed as inhibitors; 360,000 tested, 3% active; further: nearly all actives have a fitted effect of over 60% in size
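Kinetic colorimetric format: TGR-catalysed, NADPH-driven DTNB reduction monitored via TNB absorbance. Enzyme dispensed at 20 nM; compound exposure 15 min at room temperature before reaction start.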
Marburg entry inh – inhibitors of Marburg virus binding or cell entry | Marburg virus pseudotyped entry inhibition, cell reporter | Potency, µM (titrated, usually from 37.8 µM), inactives show top-dose activity change, negative = inhibition, actives largely listed as inhibitors | 300,000 tested, 1.8% active | AID 540276; calls by dose curve; tested in HEK293 cells
* marks the source's active call; other numbers are inactive results; ? = inconclusive; . = no result given; ! = not confirmed by another sample; [ ] = another dose, or the depositor's remark. Unless noted, the call rests on the fitted dose curve; in most records, active means well fitted curve in the direction sought with a large enough effect; inconclusive means small, poorly fitted or top-dose-only effect, or another doubt; inactive means no such curve, though single readings can be large; an effect the other way counts as inactive or inconclusive. On the % scale 0 is the no-effect control and ±100 the full control effect; potency means the concentration at half of the fitted maximal effect.

SMILES	HCV inh	LASV entry inh	FMDV antiviral	RE007 growth inh	Sm TGR block	Marburg entry inh
O=C(Cc1ccccc1[N+](=O)[O-])Nc1ccccc1C(=O)N1CCOCC1	-6.4%	10µM*	9.9%	-5.8%	8.6%	18.5%[46.1 µM]
CC1(C)CC(CC(=O)NNc2nc(-c3ccccc3)cs2)C(=O)O1 (configuration not stated)	6.4%	12.2%	-6.4%	151.8%	-5.7%	1.26µM*
O=C(NCCc1nnc2n1CCN(Cc1c(F)cccc1F)CC2)c1ccc(F)cc1	.	.	-1.5%	.	.	.
COc1ccc(CCNc2cc(N3CCN(C(=O)c4ccc(C)cc4)CC3)ccc2[N+](=O)[O-])cc1OC	4.1%	8.4%	.	.	-8.8%	-21.8%
CC(C)(C)OC(=O)N/N=C/c1ccc(N2CCOCC2)s1	0.4%	1.84µM*	12.1%	6.4%	-25.8%	10.9%
CN1C(=O)N(c2ccccc2)[C@@H](Nc2nncs2)C1(C)C	.	.	.	.	.	-0.1%
COc1ccc(NC(=O)C2CC(c3c(F)cccc3Cl)=NO2)cc1 (configuration not stated)	-3.8%	.	28.8%	-2.3%	-7.6%	.
COc1ccc(-n2c(C)c(C(C)=O)c3cc(OC(=O)c4ccc(C)cc4)ccc32)cc1	.	-24.3%[46.1 µM]	-17.7%	.	5.6%	.
Cc1cc(Br)cc2c(C(=O)Nc3c(C)n(C)n(-c4ccccc4)c3=O)cc(-c3cccs3)nc12	?	?	.	-17.9%	-5.5%	6.51µM*
CC(=O)COc1ccc2c3c(c(=O)oc2c1C)CCCCC3	11.2µM*	?	47.2%	-7.8%	-2.8%	?
CC(=O)C(C(C)=O)c1c(Cl)c(O)c(O)c2c(C(=O)c3ccccc3)coc12	10µM*	7.08µM*	?	6.6%	2.51µM*	?
O=[N+]([O-])c1cc(S(=O)(=O)NCCN2CCOCC2)ccc1Sc1nnnn1-c1ccccc1	?	-2.4%	?	-9.2%	17.8µM*	16.4µM*
CCOc1ccc(Nc2oc(-c3ccc(Cl)cc3)nc2C#N)cc1	?	16.4µM*	46.4%	-6.8%	4.7%	7.3µM*
Cc1cc(C(=O)CSc2nc3ccc(Cl)cc3[nH]2)c(C)n1CC1CCCO1 (configuration not stated)	8.91µM*	?	14.1µM*	3.8%	-18.2%	12.6µM*
S=C(Nc1ccc(Cl)cc1Cl)NC1CCN(Cc2ccccc2)CC1	?	?	-38.8%	5.2%	-14.8%	?
OC1(c2ccc3c(c2)CN(Cc2ccco2)CCO3)CCN(c2ccccc2F)CC1	.	.	-14.4%	.	.	.
Cc1cccc(NC(=O)CSc2nc(N)c(NC(=O)c3ccccc3F)c(=O)[nH]2)c1	3.5%	?	20.1%	-2.9%	2.5%	-0.2%
O=C1C=CC(=O)N1c1ccc(Sc2ccc([N+](=O)[O-])cc2)cc1	.	.	.	.	3.16µM*	.
Cc1ccc(C(C)C)c(OCCNC(=S)Nc2cccc3ccccc23)c1	31.6µM*	15.8%	?	-20.0%	6.7%	?
COc1ccc(NC(=O)COc2ccc(N(C)S(=O)(=O)c3ccc(Cl)cc3)cc2)cc1	11.2µM*	.	0.0%	3.0%	-5.8%	.
Cn1c(=O)c2c(nc(SCCN3CCCCC3)n2Cc2ccc(Cl)cc2)n(C)c1=O	35.5µM*	?	-5.3%	-7.5%	-0.8%	?
Cc1nnc(NC(=O)c2cccc(S(=O)(=O)N3CCN(C)CC3)c2)s1	10.1%	11.9%	-1.5%	-23.4%	3.1%	-10.1%
Cc1ccc(Nc2c(-c3ccc(C)o3)nc3cnccn23)cc1	-24.9%	.	7.2%	7.94µM*!	10µM*	.
CN(CC(=O)Nc1ccc(Cl)c(C(F)(F)F)c1)C(=O)c1ccc(OCC2CCCO2)cc1 (configuration not stated)	10µM*	?	?	5.2%	-2.7%	?
Cc1ccc(C2c3[nH]c4ccccc4c3CCN2C(=O)CSCc2ccc(F)cc2)cc1 (configuration not stated)	.	?	-21.8%	.	0.0%	.
SMILES	HCV inh	LASV entry inh	FMDV antiviral	RE007 growth inh	Sm TGR block	Marburg entry inh
CCn1nc(C)cc1C(=O)Sc1cccc(Br)c1	4.6%	-26.0%	?	-8.4%	5.62µM*	8.3%[46.1 µM]
Cc1ccc(Nc2cc(C)nc3ccc(C)cc23)cc1	?	?	-27.5%	-14.3%	6.4%	11.2µM*
COC1=CC(=O)c2nc(Cl)ccc2C1=O	.	.	10µM*	-12.9%[18.4 µM]	.	.
CCc1nc(Nc2cccc(O)c2)c2oc3ccccc3c2n1	?	.	22.4µM*	-0.2%	-8.9%	.
N=c1c2c(ncn1CCCO)Oc1ccc3ccccc3c1C2c1ccccc1 (configuration not stated)	?	-27.1%	-18.1%	2.1%	6.5%	?
CCC(=O)c1ccc(OCC(=O)NCCC2=CCCCC2)c(OC)c1	-19.3%	.	-15.8%	-8.3%	-7.3%	.
Cc1ccc2nc(-c3sc4nc(C)cc(C)c4c3N)[nH]c2c1	19.3%	12.6µM*	3.6%	-3.5%	4.8%	?
CCOC(=O)CCN1C(=O)[C@H]2[C@H]3[C@H](O)[C@H](O)C/C(=N\NC(=O)OCc4ccc(OC)cc4)[C@H]3CC[C@H]2C1=O	.	.	.	.	.	22.5%[14.2 µM]
CCOC(=O)N1CCN(S(=O)(=O)c2cc(OCC(=O)NC3CCCCC3)c(C)cc2Cl)CC1	5.9%	17.8%	-0.3%	30.3%[3.69 µM]	3.3%	?
Cc1c(Cl)ccc2sc(NC(=O)c3ccc(S(=O)(=O)N4CCCc5ccccc54)cc3)nc12	.	-11.9%[46.1 µM]	-1.6%	.	11.8%	.
COc1ccccc1CN1CCC(n2cc(C(=O)N3CCCCC3)nn2)CC1	.	.	-10.7%	.	.	.
N#Cc1cccc(-c2nc(NCCN3CCOCC3)c3ccccc3n2)c1	.	.	18.6%	.	.	.
CCOC(=O)[C@H]1[C@H]2COc3ccc(OC)cc3[C@@H]2N2C(=O)CN(Cc3ccc(C)cc3)C(=O)[C@@]12C	11.8%	.	-19.0%	5.4%	-18.5%	.
Cc1ccsc1-c1ccnc(-n2cccc2)n1	-13.2%	12.6%	33.7%	-16.6%	33.9%	31.9%
COc1cccc(CNc2ncnc3sc(C(=O)N4CC5CCC4C5)c(C)c23)c1OC (configuration not stated)	.	.	2.4%	.	.	.
O=C(Nc1nonc1-c1ccc(Cl)cc1)c1ccccc1F	.	10.4%[46.1 µM]	-24.9%	.	-6.0%	?
COc1ccc(Nc2nc(N3CCOCC3)nc(N3CCOCC3)n2)cc1Cl	10µM*	-19.9%	-28.1%	-9.1%	8.3%	?
